High-throughput results deposited in PubChem by Broad Institute.
Shn3 inh set2: reduces Shn3 3'UTR luciferase signal in osteoblasts; Clone20 osteoblast Shn3 3'UTR firefly luciferase, 24 h; inhibition, % at 12.5 µM; 360,000 tested, 0.52% active; AID 588674;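 active means mean inhibition of at least 75% with every replicate also reaching 75%; inconclusive means mean inhibition at least 75% but some replicate below; inactive means mean inhibition below 75%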
EWS-Fli inh: inhibitors of EWS/Fli oncoprotein transcriptional activity | A673 NR0B1-luciferase reporter, viability-normalised | inhibition, % at 12.6 µM | 350,000 tested, 0.67% active | AID 651661;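 active means mean inhibition of at least 50% after viability correction, with every replicate also passing that limit; inconclusive means mean reaches 50% but only one of two replicates passes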;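 further: firefly luciferase signal divided by Alamar Blue viability fluorescence both relative to DMSO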
LMP1 NFkB inh: reduces LMP1-driven NF-kappaB luciferase signal | 350,000 tested, 0.69% active | AID 504558 | inhibition, % at 12.5 µM | LMP1-induced NF-kappaB luciferase reporter cells, luminescence; in the data active means inhibition above about 41%; inconclusive means no clear call, values can overlap the other calls
MITF TRPM1 inh: reduces MITF-dependent TRPM1 promoter luciferase signal | SK-MEL-5 TRPM1 promoter luciferase, 24 h | inhibition, % at 12.5 µM | 330,000 tested, 0.83% active | AID 488899;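 active means mean inhibition across replicates of 60% or more, whatever share of single replicates reaches that level; inconclusive means some that reach 60%, reason not given; inactive means mean inhibition across replicates below 60%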
LGR2 antag: inhibitors of bursicon-induced Drosophila LGR2 receptor cAMP signaling | HEK293 LGR2, CRE-luciferase, bursicon-stimulated, 4 h | inhibition, % at 9.99 µM | AID 720647 | 380,000 tested, 0.35% active;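 active means drop in luminescence signal, shown as inhibition above about 50% in the replicate tests, limit read from the data, passing the limit was not always enough; inconclusive means probably only some replicates passing the limit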;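 further: agonist challenge used bursicon conditioned medium at about half maximal strength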
PAX8 inh HTS: PAX8 transcriptional activity inhibition | RMG-I TPO-luciferase reporter, SteadyGlo, 24 h | inhibition, % at 12.6 µM | 360,000 tested, 1.2% active;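 active means mean replicate inhibition at least 60% with every replicate also reaching 60%; inconclusive means only one of the two criteria is met; inactive means mean below 60% and not all replicates reaching 60%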;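 further: luciferase light reporting Pax8 driven TPO promoter activity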
Hits are given with their value; 0 = inactive; ? = inconclusive; - = no result given; ! = not confirmed by another sample. Shown are actives, neighbours in structure and some others; about 2.2% of the full set was active somewhere.

SMILES | Shn3 inh set2 | EWS-Fli inh | LMP1 NFkB inh | MITF TRPM1 inh | LGR2 antag | PAX8 inh HTS
CCOC(=O)[C@]12Cc3cc(Cl)ccc3[C@H]1N(C)C(=O)c1cc(OC)ccc12 | - | 0 | - | - | ? | 0
O=C(O)[C@H]1[C@H](CO)[C@H]2Cn3c(ccc(-c4ccccc4)c3=O)[C@@H]1N2C(=O)C1CCCCC1 | - | 0 | - | - | 0 | 0
C[C@@H]1CN([C@@H](C)CO)C(=O)c2c(c3ccccc3n2C)-c2ccccc2CO[C@H]1CN(C)C(=O)Oc1ccccc1 | - | 0 | - | - | 0 | 0
N#Cc1cccc(-c2ccc([C@H]3[C@H]4CN(C(=O)Cc5ccccc5)CCCCN4[C@H]3CO)cc2)c1 | - | 0 | - | - | 0 | 0
CCOC(=O)[C@]12Cc3cc(OC)ccc3[C@H]1N(CC(=O)OC)C(=O)c1ccccc12 | - | 0 | - | - | 0 | 0
COC(=O)C1=C(c2ccc(-c3ccccc3)c(F)c2)C[C@@H]2CC[C@H]1N2C(=O)N1CCC(C)CC1 | 0 | 0 | 45 | 0 | - | 0
O=c1[nH]c2ccccc2n1C1CCN(C(c2nnnn2Cc2ccccc2)C2CC2)CC1 (configuration not stated) | 0 | 0 | - | - | 0 | 86
COC(=O)C1=C(c2ccc3ccccc3c2)C[C@@H]2CC[C@H]1N2C(=O)NC1CC1 | 0 | 0 | 0 | 0 | 0 | 0
CC(N)C(=O)NC1C2C(=C(O)CC(O)C2O)C(=O)OC1(C)C(Cl)Cl (configuration not stated) | 96 | ? | 85 | 66 | 99 | 121
CCOC(=O)[C@]12Cc3ccccc3[C@H]1N(C(C)C)C(=O)c1ccccc12 | - | 0 | - | - | ? | 0
COC(=O)C1=C(c2ccc3ccccc3c2)C[C@@H]2CC[C@H]1N2C(=O)N1CCC(O)CC1 | 0 | - | 85 | 0 | - | -
O=C(O)[C@@H]1[C@@H](CO)[C@@H]2Cn3c(ccc(-c4ccncc4)c3=O)[C@H]1N2C(=O)C1CC1 | - | 0 | - | - | 0 | 0
O=C1CNC[C@@H]2[C@H](c3ccc(Br)cc3)[C@@H](CO)N12 | - | 0 | - | - | 0 | 0
COC(=O)[C@H]1[C@H](CO)[C@H]2Cn3c(ccc(-c4ccccc4)c3=O)[C@@H]1N2S(=O)(=O)c1ccccc1C | - | 0 | - | - | 0 | 0
O=C(COc1ccc(Cl)cc1Cl)N1CCN(C/C=C/c2ccccc2)CC1 | 0 | - | 0 | 0 | 0 | -
NC(=O)c1cn(C2OC(CO)C(O)C2O)c2ncnc(N)c12 (configuration not stated) | 0 | 55! | 81 | 84 | 71 | 96
C[n+]1c2ccccc2nc2ccc(NCCO)cc21 | 0 | 0 | 0 | 0 | 0 | 0
CN(C)CC(C(=O)Cc1ccccc1)c1ccccc1 (configuration not stated) | 95 | 0 | 0 | 0 | 0 | 104
O=c1[nH]c2ccccc2n1C1CCN(C(c2ccccc2OC(F)(F)F)c2nnnn2Cc2ccccc2)CC1 (configuration not stated) | 0 | 0 | - | - | 61 | 84
CSCCC(c1nnnn1-c1c(C)cccc1C)N1CCC(n2c(=O)[nH]c3ccccc32)CC1 (configuration not stated) | 0 | 0 | - | - | 93 | 0
COc1cc2c(ccc3c4cc(OC)c(OC)cc4c[n+](C)c23)cc1O | 0 | 0 | 0 | 0 | 0 | 75
C[C@H]1CN([C@@H](C)CO)C(=O)CCCn2cc(nn2)CO[C@H]1CN(C)C(=O)Oc1cccc2ccccc12 | - | 0 | - | - | 0 | 0
Cc1ccccc1S(=O)(=O)N1[C@@H]2c3ccc(-c4cccnc4)c(=O)n3C[C@H]1[C@H](CO)[C@H]2C(=O)O | - | 0 | - | - | 0 | 0
O=C(Cc1ccccc1)N1CCCCN2[C@H](CO)[C@@H](c3ccc(C#Cc4ccccc4)cc3)[C@H]2C1 | - | - | - | - | 0 | 0
CCOC(=O)[C@]12Cc3cc(C)ccc3[C@H]1N(CCC(=O)OC)C(=O)c1ccccc12 | - | 0 | - | - | 53 | 0
SMILES | Shn3 inh set2 | EWS-Fli inh | LMP1 NFkB inh | MITF TRPM1 inh | LGR2 antag | PAX8 inh HTS
CN1C(=O)NC(=O)/C(=C\C=C\c2ccccc2[N+](=O)[O-])C1=O | - | 67 | - | - | 0 | 0
CCN(CCCl)c1cc(CN(C)C)cc(NC(=O)c2ccc(C(=O)Nc3cc(CN(C)C)cc(N(CC)CCCl)c3)cc2)c1 | 96 | 60 | 87 | 98 | 95 | 108
COC(=O)[C@H]1[C@H](CO)[C@H]2Cn3c(ccc(C4=CCCC4)c3=O)[C@@H]1N2C(=O)C1CCCCC1 | - | 0 | - | - | 0 | 0
CCOC(=O)[C@]12Cc3ccc(C)cc3[C@H]1N(C1CCCCC1)C(=O)c1cc(OC)ccc12 | - | ? | - | - | 55 | 101
CN1CCC2(CC1)c1ccccc1-c1ccccc12 | 0 | 0 | 0 | 0 | - | 0
COC(=O)[C@H]1[C@H](CO)[C@H]2Cn3c(ccc(-c4ccccc4)c3=O)[C@@H]1N2CC1CCCCC1 | - | 0 | - | - | 0 | 0
